Assay results as given in article PMC7862700, “An all-to-all approach to the identification of sequence-specific readers for epigenetic DNA modifications on cytosine”.

Key:
Test in all cases: DAPPL (digital affinity profiling via proximity ligation, sequencing); 10 mM Tris-HCl pH 7.5, 50 mM NaCl, 1 mM DTT, 4% glycerol, room temperature, 30 min; GST-TFs on glutathione beads, 16-mer random dsDNA library, 0.1% formaldehyde crosslink after washing; high values mean tight binding
FLI1 = target: T1, FLI1 (Homo sapiens, UniProt Q01543 1-452); conditions: protein: recombinant; tags: N-terminal GST; dsDNA, one strand shown
T1 sequence: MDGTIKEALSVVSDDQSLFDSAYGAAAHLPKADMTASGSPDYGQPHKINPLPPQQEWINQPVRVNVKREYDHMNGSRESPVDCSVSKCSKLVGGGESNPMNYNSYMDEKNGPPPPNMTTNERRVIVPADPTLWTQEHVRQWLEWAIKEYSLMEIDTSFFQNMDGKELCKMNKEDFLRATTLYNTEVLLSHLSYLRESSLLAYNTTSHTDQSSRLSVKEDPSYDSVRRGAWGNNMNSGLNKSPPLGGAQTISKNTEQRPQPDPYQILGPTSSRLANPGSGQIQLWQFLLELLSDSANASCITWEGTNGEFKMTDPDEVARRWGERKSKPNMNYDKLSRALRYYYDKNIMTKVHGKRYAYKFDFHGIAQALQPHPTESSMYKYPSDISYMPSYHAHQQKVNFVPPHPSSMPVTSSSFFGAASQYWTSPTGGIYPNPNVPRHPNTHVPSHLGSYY
Procedure, shortened: (§1)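 Yeast served to express human transcription factors as GST fusions, which were then captured on glutathione beads and labelled with DNA barcodes. Pooled with a tag-only sample, they were incubated with 200 nmole of a 16-mer random double-stranded DNA library for 30 min at room temperature in Tris/NaCl/DTT/glycerol buffer, washed, crosslinked with 0.1% formaldehyde, ligated by proximity, amplified by PCR and sequenced. Dividing each hexamer's read frequency for a factor by its frequency for the tag-only sample gives the binding signal.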

ELK1 = target: T2, ELK1 (Homo sapiens, UniProt P19419 1-428); conditions: protein: recombinant; tags: N-terminal GST; dsDNA, one strand shown
T2 sequence: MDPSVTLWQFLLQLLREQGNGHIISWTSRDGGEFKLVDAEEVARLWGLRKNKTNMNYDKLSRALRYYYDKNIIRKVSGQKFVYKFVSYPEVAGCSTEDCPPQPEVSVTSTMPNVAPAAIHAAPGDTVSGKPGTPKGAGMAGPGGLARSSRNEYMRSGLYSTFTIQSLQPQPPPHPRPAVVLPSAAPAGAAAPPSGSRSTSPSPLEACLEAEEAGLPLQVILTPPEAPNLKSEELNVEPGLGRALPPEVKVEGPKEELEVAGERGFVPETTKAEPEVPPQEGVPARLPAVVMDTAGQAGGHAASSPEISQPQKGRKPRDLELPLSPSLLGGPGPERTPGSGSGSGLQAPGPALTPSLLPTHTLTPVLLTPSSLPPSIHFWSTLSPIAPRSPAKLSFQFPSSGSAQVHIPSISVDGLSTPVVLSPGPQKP
Procedure, shortened: as §1

GABPA = target: T3, GABPA (Homo sapiens, UniProt Q06546 1-454); conditions: protein: recombinant; tags: N-terminal GST; dsDNA, one strand shown
T3 sequence: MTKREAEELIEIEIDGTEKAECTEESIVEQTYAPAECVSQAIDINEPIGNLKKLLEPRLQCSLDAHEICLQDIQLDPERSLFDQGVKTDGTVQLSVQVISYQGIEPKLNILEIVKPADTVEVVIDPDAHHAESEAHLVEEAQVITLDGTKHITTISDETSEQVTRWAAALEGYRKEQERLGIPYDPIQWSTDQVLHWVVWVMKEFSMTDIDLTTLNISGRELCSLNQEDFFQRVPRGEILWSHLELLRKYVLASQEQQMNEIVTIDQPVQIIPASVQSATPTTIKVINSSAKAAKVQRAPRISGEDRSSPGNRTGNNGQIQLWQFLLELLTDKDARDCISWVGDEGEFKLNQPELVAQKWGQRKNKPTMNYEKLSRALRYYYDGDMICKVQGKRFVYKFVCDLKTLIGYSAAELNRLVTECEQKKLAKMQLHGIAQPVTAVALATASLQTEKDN
Procedure, shortened: as §1

ERG = target: T4, ERG (Homo sapiens, UniProt P11308 1-479); conditions: protein: recombinant; tags: N-terminal GST; dsDNA, one strand shown
T4 sequence: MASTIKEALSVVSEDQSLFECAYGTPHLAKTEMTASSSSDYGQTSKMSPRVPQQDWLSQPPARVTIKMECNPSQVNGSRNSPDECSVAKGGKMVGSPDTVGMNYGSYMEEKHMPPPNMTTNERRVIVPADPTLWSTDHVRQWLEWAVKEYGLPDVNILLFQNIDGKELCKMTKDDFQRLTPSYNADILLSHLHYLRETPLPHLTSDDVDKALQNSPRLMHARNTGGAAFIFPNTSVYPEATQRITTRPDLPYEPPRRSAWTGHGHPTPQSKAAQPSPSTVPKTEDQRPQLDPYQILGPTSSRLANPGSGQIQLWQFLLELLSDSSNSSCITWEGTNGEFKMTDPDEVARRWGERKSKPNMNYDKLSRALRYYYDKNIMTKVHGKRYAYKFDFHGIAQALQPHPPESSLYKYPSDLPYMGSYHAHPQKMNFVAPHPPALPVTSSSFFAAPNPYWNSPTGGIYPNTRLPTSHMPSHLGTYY
Procedure, shortened: as §1

ELF1 = ELF1 (Homo sapiens, UniProt P32519 1-619); conditions: protein: recombinant; tags: N-terminal GST; dsDNA, one strand shown
Sequence of ELF1 (P32519 whole entry): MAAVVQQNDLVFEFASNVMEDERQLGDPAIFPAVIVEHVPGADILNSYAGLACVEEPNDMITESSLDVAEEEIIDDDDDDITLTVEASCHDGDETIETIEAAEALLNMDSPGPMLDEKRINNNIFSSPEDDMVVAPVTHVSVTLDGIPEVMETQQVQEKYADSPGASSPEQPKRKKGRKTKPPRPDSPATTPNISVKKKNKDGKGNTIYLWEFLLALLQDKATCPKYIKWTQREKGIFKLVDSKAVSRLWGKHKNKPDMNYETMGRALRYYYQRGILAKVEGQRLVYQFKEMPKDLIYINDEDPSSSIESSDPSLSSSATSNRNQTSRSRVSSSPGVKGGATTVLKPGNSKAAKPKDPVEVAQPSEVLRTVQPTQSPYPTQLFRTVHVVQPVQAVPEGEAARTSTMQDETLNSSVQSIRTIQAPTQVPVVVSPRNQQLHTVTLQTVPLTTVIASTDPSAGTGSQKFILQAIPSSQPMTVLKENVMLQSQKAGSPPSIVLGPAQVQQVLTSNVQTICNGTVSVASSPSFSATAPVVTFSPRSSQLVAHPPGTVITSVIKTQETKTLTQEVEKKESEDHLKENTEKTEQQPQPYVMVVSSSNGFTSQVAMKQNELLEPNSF
Procedure, shortened: as §1

SPIB = SPIB (Homo sapiens, UniProt Q01892 1-262); conditions: protein: recombinant; tags: N-terminal GST; dsDNA, one strand shown
Sequence of SPIB (Q01892 whole entry): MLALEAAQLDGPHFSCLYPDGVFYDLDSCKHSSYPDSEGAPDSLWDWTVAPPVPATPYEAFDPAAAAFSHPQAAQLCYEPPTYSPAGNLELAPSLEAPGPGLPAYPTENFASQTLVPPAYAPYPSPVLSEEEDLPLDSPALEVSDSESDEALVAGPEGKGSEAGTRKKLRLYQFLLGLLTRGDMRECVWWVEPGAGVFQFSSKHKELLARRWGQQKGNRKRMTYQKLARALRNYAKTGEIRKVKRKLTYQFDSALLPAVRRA
Procedure, shortened: as §1

ELK3 = target: T5, ELK3 (Homo sapiens, UniProt P41970 1-407); conditions: protein: recombinant; tags: N-terminal GST; dsDNA, one strand shown
T5 sequence: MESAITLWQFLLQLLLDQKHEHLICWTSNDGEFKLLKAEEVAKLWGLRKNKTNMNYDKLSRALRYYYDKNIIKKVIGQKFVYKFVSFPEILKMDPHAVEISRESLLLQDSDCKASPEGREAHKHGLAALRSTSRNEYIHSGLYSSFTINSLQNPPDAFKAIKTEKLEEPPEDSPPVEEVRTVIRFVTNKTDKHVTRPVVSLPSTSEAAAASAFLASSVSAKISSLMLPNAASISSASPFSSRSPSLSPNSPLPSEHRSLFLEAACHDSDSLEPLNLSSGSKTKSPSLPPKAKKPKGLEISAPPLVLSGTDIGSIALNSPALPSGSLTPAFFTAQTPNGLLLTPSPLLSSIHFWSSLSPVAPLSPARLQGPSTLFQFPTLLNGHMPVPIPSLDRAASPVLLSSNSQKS
Procedure, shortened: as §1

ETV5 = ETV5 (Homo sapiens, UniProt P41161 1-510); conditions: protein: recombinant; tags: N-terminal GST; dsDNA, one strand shown
Sequence of ETV5 (P41161 whole entry): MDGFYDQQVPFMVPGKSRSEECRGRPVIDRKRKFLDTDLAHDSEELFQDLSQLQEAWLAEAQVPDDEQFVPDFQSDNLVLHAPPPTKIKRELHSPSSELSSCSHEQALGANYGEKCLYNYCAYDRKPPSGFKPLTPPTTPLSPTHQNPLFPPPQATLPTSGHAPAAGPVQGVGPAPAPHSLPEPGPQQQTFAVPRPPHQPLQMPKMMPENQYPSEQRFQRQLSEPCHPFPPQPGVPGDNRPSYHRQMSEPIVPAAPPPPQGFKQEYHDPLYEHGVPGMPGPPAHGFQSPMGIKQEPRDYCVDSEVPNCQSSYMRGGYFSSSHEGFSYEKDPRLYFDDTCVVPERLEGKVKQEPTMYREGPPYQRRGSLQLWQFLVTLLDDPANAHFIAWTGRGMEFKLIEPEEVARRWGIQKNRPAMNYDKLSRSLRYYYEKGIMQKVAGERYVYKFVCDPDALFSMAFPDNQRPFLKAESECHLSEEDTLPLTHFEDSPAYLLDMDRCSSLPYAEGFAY
Procedure, shortened: as §1

HSF1 = HSF1 (Homo sapiens, UniProt Q00613 1-529); conditions: protein: recombinant; tags: N-terminal GST; chain copies: 3; dsDNA, one strand shown
Sequence of HSF1 (Q00613 whole entry): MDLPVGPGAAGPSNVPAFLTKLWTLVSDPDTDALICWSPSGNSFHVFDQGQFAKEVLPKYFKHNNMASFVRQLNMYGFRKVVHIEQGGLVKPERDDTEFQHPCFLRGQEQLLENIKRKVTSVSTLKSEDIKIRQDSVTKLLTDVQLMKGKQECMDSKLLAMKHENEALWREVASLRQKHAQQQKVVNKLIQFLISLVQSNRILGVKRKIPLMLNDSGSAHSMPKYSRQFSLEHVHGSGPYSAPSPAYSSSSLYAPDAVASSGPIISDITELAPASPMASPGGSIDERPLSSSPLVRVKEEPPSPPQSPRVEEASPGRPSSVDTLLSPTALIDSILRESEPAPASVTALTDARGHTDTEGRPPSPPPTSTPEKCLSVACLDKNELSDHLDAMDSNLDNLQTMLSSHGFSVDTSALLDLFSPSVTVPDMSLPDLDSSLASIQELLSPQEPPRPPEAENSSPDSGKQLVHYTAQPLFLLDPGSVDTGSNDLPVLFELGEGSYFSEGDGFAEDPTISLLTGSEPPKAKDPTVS
Procedure, shortened: as §1

SPIC = target: T6, SPIC (Homo sapiens, UniProt Q8N5J4 1-248); conditions: protein: recombinant; tags: N-terminal GST; dsDNA, one strand shown
T6 sequence: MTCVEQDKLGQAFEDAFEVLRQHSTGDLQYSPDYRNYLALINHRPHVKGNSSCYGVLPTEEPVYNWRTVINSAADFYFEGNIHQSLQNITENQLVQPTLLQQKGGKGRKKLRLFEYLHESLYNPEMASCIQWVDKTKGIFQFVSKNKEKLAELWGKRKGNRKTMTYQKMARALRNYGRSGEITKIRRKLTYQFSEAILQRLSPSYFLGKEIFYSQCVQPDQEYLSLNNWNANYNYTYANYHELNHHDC
Procedure, shortened: as §1

ELF4 = ELF4 (Homo sapiens, UniProt Q99607 1-663); conditions: protein: recombinant; tags: N-terminal GST; dsDNA, one strand shown
Sequence of ELF4 (Q99607 whole entry): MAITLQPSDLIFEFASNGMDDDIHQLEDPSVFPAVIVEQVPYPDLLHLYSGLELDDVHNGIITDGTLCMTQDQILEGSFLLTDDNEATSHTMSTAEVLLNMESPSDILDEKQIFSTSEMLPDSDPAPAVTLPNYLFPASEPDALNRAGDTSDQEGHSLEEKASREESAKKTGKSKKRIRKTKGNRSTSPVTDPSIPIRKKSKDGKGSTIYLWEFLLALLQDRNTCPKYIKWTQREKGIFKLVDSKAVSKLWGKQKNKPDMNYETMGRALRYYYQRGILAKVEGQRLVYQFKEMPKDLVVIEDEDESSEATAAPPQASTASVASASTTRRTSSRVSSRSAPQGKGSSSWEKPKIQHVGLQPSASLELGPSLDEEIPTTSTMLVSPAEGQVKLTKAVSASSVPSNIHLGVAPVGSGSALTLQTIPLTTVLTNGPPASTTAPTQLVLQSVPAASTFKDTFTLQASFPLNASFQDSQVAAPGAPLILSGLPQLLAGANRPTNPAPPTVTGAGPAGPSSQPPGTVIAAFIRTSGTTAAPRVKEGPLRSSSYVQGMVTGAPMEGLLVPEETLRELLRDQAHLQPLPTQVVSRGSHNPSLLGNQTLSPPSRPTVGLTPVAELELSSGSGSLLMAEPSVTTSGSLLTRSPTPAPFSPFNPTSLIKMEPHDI
Procedure, shortened: as §1

ELK4 = target: T7, ELK4 (Homo sapiens, UniProt P28324-2 1-405); conditions: protein: recombinant; tags: N-terminal GST; dsDNA, one strand shown
T7 sequence: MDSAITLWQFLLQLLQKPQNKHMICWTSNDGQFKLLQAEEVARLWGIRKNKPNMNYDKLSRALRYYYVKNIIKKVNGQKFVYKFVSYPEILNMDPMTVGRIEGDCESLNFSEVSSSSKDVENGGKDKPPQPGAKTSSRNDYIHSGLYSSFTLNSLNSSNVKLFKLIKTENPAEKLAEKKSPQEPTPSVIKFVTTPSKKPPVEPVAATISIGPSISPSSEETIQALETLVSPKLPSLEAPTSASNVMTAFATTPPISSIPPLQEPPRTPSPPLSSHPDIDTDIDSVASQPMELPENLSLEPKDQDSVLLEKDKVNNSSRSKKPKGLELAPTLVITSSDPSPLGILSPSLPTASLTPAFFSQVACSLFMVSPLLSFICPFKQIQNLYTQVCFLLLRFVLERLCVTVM
Procedure, shortened: as §1

ELF3 = target: T8, ELF3 (Homo sapiens, UniProt P78545 1-371); conditions: protein: recombinant; tags: N-terminal GST; dsDNA, one strand shown
T8 sequence: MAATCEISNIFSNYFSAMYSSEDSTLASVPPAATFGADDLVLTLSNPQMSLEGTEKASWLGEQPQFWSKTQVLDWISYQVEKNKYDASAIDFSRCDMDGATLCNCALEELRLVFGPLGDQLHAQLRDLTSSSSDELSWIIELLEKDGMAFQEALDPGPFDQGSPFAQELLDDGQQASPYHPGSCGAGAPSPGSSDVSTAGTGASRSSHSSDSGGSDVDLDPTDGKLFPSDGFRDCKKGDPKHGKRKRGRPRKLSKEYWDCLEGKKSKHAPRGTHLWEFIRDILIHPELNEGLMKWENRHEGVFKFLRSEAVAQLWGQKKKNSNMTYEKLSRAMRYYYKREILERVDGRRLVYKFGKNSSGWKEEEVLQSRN
Procedure, shortened: as §1

CRX = CRX (Homo sapiens, UniProt O43186 1-299); conditions: protein: recombinant; tags: N-terminal GST; dsDNA, one strand shown
Sequence of CRX (O43186 whole entry): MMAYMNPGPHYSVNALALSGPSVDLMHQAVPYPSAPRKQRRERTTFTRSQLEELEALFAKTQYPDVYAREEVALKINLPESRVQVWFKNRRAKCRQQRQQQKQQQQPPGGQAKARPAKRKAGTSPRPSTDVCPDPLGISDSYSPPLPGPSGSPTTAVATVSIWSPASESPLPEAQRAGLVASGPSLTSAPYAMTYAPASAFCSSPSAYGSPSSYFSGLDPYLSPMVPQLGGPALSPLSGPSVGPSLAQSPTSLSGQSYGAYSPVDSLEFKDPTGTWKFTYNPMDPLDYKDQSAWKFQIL
Procedure, shortened: as §1

EHF = target: T9, EHF (Homo sapiens, UniProt Q9NZC4 1-300); conditions: protein: recombinant; tags: N-terminal GST; dsDNA, one strand shown
T9 sequence: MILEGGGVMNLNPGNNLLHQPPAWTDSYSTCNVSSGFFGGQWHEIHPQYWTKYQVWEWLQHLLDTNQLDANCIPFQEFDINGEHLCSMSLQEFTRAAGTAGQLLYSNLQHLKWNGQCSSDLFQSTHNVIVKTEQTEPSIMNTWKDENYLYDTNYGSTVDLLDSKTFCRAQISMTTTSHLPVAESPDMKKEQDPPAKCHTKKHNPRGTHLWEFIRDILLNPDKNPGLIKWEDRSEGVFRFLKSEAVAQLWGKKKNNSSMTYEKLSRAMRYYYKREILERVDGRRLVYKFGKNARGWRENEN
Procedure, shortened: as §1

SPI1 = SPI1 (Homo sapiens, UniProt P17947 1-270); conditions: protein: recombinant; tags: N-terminal GST; dsDNA, one strand shown
Procedure, shortened: as §1

ETV1 = ETV1 (Homo sapiens, UniProt P50549 1-477); conditions: protein: recombinant; tags: N-terminal GST; dsDNA, one strand shown
Sequence of ETV1 (P50549 whole entry): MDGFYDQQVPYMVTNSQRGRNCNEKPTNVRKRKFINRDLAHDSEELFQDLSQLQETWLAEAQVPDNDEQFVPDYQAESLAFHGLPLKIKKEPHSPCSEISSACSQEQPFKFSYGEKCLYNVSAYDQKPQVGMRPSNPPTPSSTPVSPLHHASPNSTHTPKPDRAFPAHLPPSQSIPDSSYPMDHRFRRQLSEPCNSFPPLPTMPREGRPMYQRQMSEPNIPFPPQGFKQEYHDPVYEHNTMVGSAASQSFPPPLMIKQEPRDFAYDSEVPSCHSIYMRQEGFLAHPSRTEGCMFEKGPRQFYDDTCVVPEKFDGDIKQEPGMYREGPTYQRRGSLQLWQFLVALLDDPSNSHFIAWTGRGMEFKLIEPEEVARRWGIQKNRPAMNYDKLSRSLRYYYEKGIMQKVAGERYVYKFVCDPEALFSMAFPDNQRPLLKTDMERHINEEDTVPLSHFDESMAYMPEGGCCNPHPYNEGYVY
Procedure, shortened: as §1

Sequence	binding signal (FLI1)	binding signal (ELK1)	binding signal (GABPA)	binding signal (ERG)	binding signal (ELF1)	binding signal (SPIB)	binding signal (ELK3)	binding signal (ETV5)	binding signal (HSF1)	binding signal (SPIC)	binding signal (ELF4)	binding signal (ELK4)	binding signal (ELF3)	binding signal (CRX)	binding signal (EHF)	binding signal (SPI1)	binding signal (ETV1)
AATCGA	1 fold enrichment (6-mer frequency, TF over GST control)	1.06 fold enrichment (6-mer frequency, TF over GST control)	1.07 fold enrichment (6-mer frequency, TF over GST control)	1.02 fold enrichment (6-mer frequency, TF over GST control)	1.03 fold enrichment (6-mer frequency, TF over GST control)	1.07 fold enrichment (6-mer frequency, TF over GST control)	1.12 fold enrichment (6-mer frequency, TF over GST control)	1.05 fold enrichment (6-mer frequency, TF over GST control)	1.38 fold enrichment (6-mer frequency, TF over GST control)	1.11 fold enrichment (6-mer frequency, TF over GST control)	1.03 fold enrichment (6-mer frequency, TF over GST control)	1.03 fold enrichment (6-mer frequency, TF over GST control)	1.11 fold enrichment (6-mer frequency, TF over GST control)	1.2 fold enrichment (6-mer frequency, TF over GST control)			
GATAAT	1.04 fold enrichment (6-mer frequency, TF over GST control)	1.05 fold enrichment (6-mer frequency, TF over GST control)	1.13 fold enrichment (6-mer frequency, TF over GST control)	1.03 fold enrichment (6-mer frequency, TF over GST control)	1.02 fold enrichment (6-mer frequency, TF over GST control)	1.12 fold enrichment (6-mer frequency, TF over GST control)	1.12 fold enrichment (6-mer frequency, TF over GST control)	1.05 fold enrichment (6-mer frequency, TF over GST control)	1.98 fold enrichment (6-mer frequency, TF over GST control)	1.27 fold enrichment (6-mer frequency, TF over GST control)	1.1 fold enrichment (6-mer frequency, TF over GST control)	1.09 fold enrichment (6-mer frequency, TF over GST control)		2.88 fold enrichment (6-mer frequency, TF over GST control)	1.09 fold enrichment (6-mer frequency, TF over GST control)	1.09 fold enrichment (6-mer frequency, TF over GST control)	1.14 fold enrichment (6-mer frequency, TF over GST control)
